# From PubChem BioAssay AID493056 (National Center for Advancing Translational Sciences (NCATS), 2011)
# Screen size: about 360,000 compounds; about 2,400 (0.67%) were called active. The entries come from a sample that favours actives as a whole. Values without a mark were called inactive. No stated cut-off is given here; in the data, active means enhancement above about 30%; inactive means the rest.
# Biological target: Thyrotropin-releasing hormone receptor (Homo sapiens) (UniProt P34981)
# Experiment: qHTS for Small Molecule Agonists and Allosteric Enhancers of Human TRH Receptor: Primary Screen for Enhancers; further: 0% is about no effect
# Details: TRHR cells, fluo-8 calcium fluorescence, EC20 TRH enhancement; at 2 µM; active compounds read high
# Procedure, shortened: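 TRHR-expressing cells loaded with fluo-8 calcium dye were read kinetically (ex 480/em 530) during compound addition, then stimulated with an EC20 of TRH (10 nM final). Enhancement of the Gq-mediated intracellular calcium response was scored.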
# Thyrotropin-releasing hormone receptor (Homo sapiens), sequence (P34981 whole entry, looked up): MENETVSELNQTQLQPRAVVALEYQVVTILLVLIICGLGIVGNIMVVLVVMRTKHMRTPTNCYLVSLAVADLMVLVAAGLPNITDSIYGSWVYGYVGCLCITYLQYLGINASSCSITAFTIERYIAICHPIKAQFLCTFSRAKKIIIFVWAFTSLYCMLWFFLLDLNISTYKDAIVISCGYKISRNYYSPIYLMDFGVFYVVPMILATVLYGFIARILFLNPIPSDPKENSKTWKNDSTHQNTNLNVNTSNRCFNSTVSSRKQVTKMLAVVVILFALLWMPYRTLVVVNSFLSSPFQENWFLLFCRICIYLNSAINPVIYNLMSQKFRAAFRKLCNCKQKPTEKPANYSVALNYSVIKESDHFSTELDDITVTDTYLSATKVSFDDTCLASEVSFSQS
row,Compound,enhancement
1,O=S(=O)(c1ccc2c(c1)OCCCO2)N1CCN(S(=O)(=O)c2c(F)cccc2F)CC1,2.65%
2,CCc1cc2c(cc3c(=O)n(CC(=O)N4CCN(c5cc(Cl)ccc5C)CC4)nc(CC)n32)s1,-2.18%
3,O=C1NC(c2ccccc2)Oc2ccccc21 (configuration not stated),36.1% (active)
4,CCCCN(C(=O)C(CCSC)N1C(=O)c2ccccc2C1=O)c1c(N)n(CCC)c(=O)[nH]c1=O (configuration not stated),-0.146%
5,Cc1ccc(C(=O)Nc2ccc(OCc3cc(=O)n4c5c(sc4n3)CCCC5)cc2)cc1,-8.75%
6,Cn1c(=O)n(Cc2c(F)cccc2Cl)c(=O)c2c1nc1n2CCN1c1ccc(F)cc1,0.582%
7,CCOC(=O)c1ccc(NC(=O)c2ncn(-c3ccccc3)n2)cc1,-1.95%
8,Cc1ccc(Cl)cc1N1CCN(C(=O)c2cnc3c(-c4ccc(F)cc4)c(C)nn3c2C)CC1,-2.73%
9,Cc1cc(C)c2oc(C(=O)Nc3ccc(S(=O)(=O)N(C)c4ccccc4)cc3)cc(=O)c2c1,0.252%
10,COc1cc(C(=O)N(Cc2ccc(C(C)C)cc2)C2CCS(=O)(=O)C2)cc(OC)c1OC (configuration not stated),-5.35%
11,O=C1COc2ccc(C(=O)COC(=O)c3cccnc3Cl)cc2N1,-8.83%
12,CC(C)(C)CN1CCNC(=O)C1CC(=O)NC1Cc2ccccc2C1 (configuration not stated),-4.71%
13,CCOc1ncccc1C(=O)OCC(=O)NC1CC1,6.62%
14,O=C(Nc1ccc(F)cc1)c1cccnc1N1CCOCC1,-2.71%
15,O=C(CNC(=O)Cc1ccccc1)NCC(=O)OCC(=O)c1ccccc1Cl,-4.65%
16,Cc1cccc(-n2c(=O)c3c(c4cc(C)ccc4n3C)n(CC(=O)Nc3ccccc3Cl)c2=O)c1,-2.31%
17,Cc1oc2ccc(O)c(CN3CCOCC3)c2c1C(=O)Nc1cccc(Cl)c1C,-0.894%
18,CCOC(=O)c1sc(NC(=O)/C=C/c2ccc(C(C)C)cc2)c(C(=O)OCC)c1C,0.66%
19,COc1cc(OC)cc(C(=O)NCCc2csc3nc(-c4ccccc4F)nn23)c1,-2.81%
20,Cc1ccc2oc(C(=O)Nc3ccc(S(=O)(=O)N4CCCCCC4)cc3)cc(=O)c2c1,0.734%
21,O=C(NCc1cccs1)c1ccc(Br)o1,-3.47%
22,Cc1csc(SCC(=O)Nc2sccc2C#N)n1,-4.36%
23,COc1ccc(NC(=O)CSc2nc3ccccc3[nH]2)cc1,39.7% (active)

row,Compound,enhancement
1,O=S(=O)(c1ccc(Br)cc1)c1nc(-c2ccccc2)oc1NCc1cccnc1,31.2% (active)
2,CCN1CCC(N(Cc2ccc(F)cc2)C(=O)Nc2cc(C)ccc2C)CC1,10%
3,CC(C)(C)n1c(=O)[nH]c2c(c1=O)CCC2,-6.6%
4,Cc1nnc(SCC(=O)Nc2cccc(N)c2)n1-c1ccccc1,3.5%
5,Cn1c(SCC(=O)N2CCCc3ccccc32)ncc(C(=O)Nc2ccc(F)cc2)c1=O,7.76%
6,Cc1ccc(NC2=C(c3ccc(C(F)(F)F)cc3)C(=O)c3ccccc32)cc1F,-15.7%
7,COc1ccc(C2CC(=O)Nc3sc(=N)c4c(N)c(C#N)c(N)nc4c32)cc1OC (configuration not stated),33.8% (active)
8,CCOC(=O)c1sc(NC(=O)CSc2nc(O)c(Cc3ccccc3)c(=O)[nH]2)nc1C,0.15%
9,CCOc1ncccc1C(=O)OCC(=O)N1c2ccccc2CC1C (configuration not stated),156% (active)
10,Cc1nn(CC(=O)NCCc2ccccc2)c(=O)c2c1sc1ccccc12,-4.11%
11,CSc1n[nH]c(=S)n1N,4.42%
12,Cc1nc2nc(SCC(=O)NC3CCC(C)CC3)nn2c(C)c1Cc1ccccc1Cl (configuration not stated),3.16%
13,CCOc1ccc(Nc2ncnc3scc(-c4ccc(OC)cc4)c23)cc1,-0.508%
14,CCOC(=O)C1CCN(C(=O)C2(NC(=O)Nc3cccc(F)c3)CCCCC2)CC1,34.3% (active)
15,O=C1N=C(N2CCOCC2)S/C1=C\C=C/c1ccccc1,-2.61%
16,C[N+](C)(C)CCNC(=O)c1cc[n+](Cc2ccccc2)c(/C=N/O)c1,40.4% (active)
17,COc1ccc(-c2cc(-c3ccccc3)nc3c2COc2ccc(Cl)cc2-3)cc1,2.02%
18,Cc1ccc2c(=O)c(C(=O)c3ccc(F)cc3)cn(CC(=O)NC3CCCCC3)c2n1,7.98%
19,CCn1nc(C)c(CNC(=O)C2CCC(=O)N(Cc3cccc(F)c3)C2)c1C (configuration not stated),31.7% (active)
20,COC(=O)c1c(NC(=O)C(C)Oc2ccc(Cl)c(C)c2)sc(C)c1C (configuration not stated),-3.22%
21,CCOc1ccc(C(C)=O)cc1COC(=O)c1cnc(Cl)c(Cl)c1,22.5%
22,CCOC(=O)c1cc(NC(=O)c2ccc(F)cc2)c(=O)n2c1oc1ccccc12,-6.78%
23,N#Cc1c(N)nc2c3c(sc(=N)c2c1N)NC(=O)CC3c1ccccc1Cl (configuration not stated),2.83%

row,Compound,enhancement
1,COc1ccc2c(CNCCc3ccccc3C)c(C(=O)O)n(Cc3ccccc3C)c2c1,-16.3%
2,N#Cc1ncc(C(F)(F)F)cc1Oc1cccnc1,-3.06%
3,CC(C)C1Nc2c(C(=O)O)cccc2C(Nc2ccccc2C(=O)O)C1(C)C (configuration not stated),30.3% (active)
4,N#Cc1nc(Nc2cccc(Cl)c2)nc(NC2CCCC2)n1,-7.23%
5,CCc1ccc(NC(=O)N2CCN(C(=O)c3nsc4ccccc34)CC2)cc1,-4.71%
6,O=C(C1COc2ccccc2O1)N(Cc1cccnc1)c1nc2c(F)cc(F)cc2s1 (configuration not stated),-1.37%
7,CCCNC(=O)c1ccc(N2CCC3(CC2)CC(c2cccc(Br)c2)=NO3)c(NC(=O)c2ccco2)c1,35.5% (active)
8,Cc1ccc(/C=C(\C#N)C(=O)Nc2cc(C)ccc2C)cc1,-0.361%
9,COc1ccc(CCNC(=O)c2cnc3sc(N4CCCCCC4)nn3c2=O)cc1OC,7.34%
10,O=C(COC(=O)c1c2c(nc3ccccc13)CCCC2)c1ccc(Br)s1,35% (active)
11,COc1ccc(Cl)cc1-n1c(CCC(=O)O)ccc1-c1ccc(C)cc1,7.8%
12,COc1cccc(C(=O)NC2CCN(C#N)CC2)c1,-0.807%
13,COc1ccccc1N1CCN(c2ncnc3onc(-c4cccc(Cl)c4)c23)CC1,-1.85%
14,CN(C(=O)CSc1nnc(NC(=O)Nc2ccccc2)s1)c1ccccc1,-6.25%
15,CCOc1cc(/C=C2\SC(N3CCCC(C)C3)=NC2=O)ccc1O (configuration not stated),-4.09%
16,Cc1ccc(NC(=O)CSc2nc3c([nH]c4ccccc43)c(=O)n2-c2ccccc2)cc1Cl,-2.92%
17,COc1ccc(-c2cc(C(=O)Nc3sc4c(c3C(N)=O)CCCC4)no2)cc1,10.2%
18,Cc1c(C(=O)Nc2cccc(Cl)c2)oc2ccc(S(=O)(=O)N3CCOCC3)cc12,-6.24%
19,COC(=O)c1cccc(Cn2nnc3sc4c(c3c2=O)CCC(C(C)(C)C)C4)c1 (configuration not stated),-1.23%
20,O=C(CC(n1cncn1)C(Cl)(Cl)Cl)c1ccc([N+](=O)[O-])cc1 (configuration not stated),0.518%
21,CCOC(=O)Cc1csc(NC(=O)CN(C)S(=O)(=O)c2ccc3c(c2)CCC(=O)N3)n1,32.8% (active)
22,Cc1ccc(-c2cn(S(=O)(=O)c3cccc([N+](=O)[O-])c3)nc2N)cc1,43.3% (active)
23,COC(=O)/C(C#N)=C/c1occc1C,32.7% (active)

row,Compound,enhancement
1,Cc1n[nH]c(C)c1S(=O)(=O)N1CCCC(C(=O)NCC2COc3ccccc3O2)C1 (configuration not stated),-5.61%
2,CC(C(=O)N(C)CC(=O)Nc1ccccc1C(F)(F)F)N1C(=O)c2ccccc2C1=O (configuration not stated),35.3% (active)
3,COc1ccc(CCn2ccc(O)c(Cc3ccc(Cl)cc3Cl)c2=O)cc1OC,54.5% (active)
4,Cc1ccccc1OCc1nc2c3cnn(-c4ccccc4F)c3ncn2n1,8.56%
5,O=C(NCc1ccccc1Cl)c1cccn1-c1nnc(N2CCCCC2)s1,-0.339%
6,COC(=O)c1ccccc1NC(=O)c1ccc2c(=O)n3c(nc2c1)CCCCC3,1.88%
7,CCc1ccc(N2C(=O)CN(S(=O)(=O)CC)CC2(C)C(=O)NC2CCCCC2)cc1 (configuration not stated),-0.256%
8,COc1ccc(-c2noc(CCC(=O)N(C)c3ccccc3C)n2)cc1,6.52%
9,Cc1nc(CN(C)C(=O)CC2C(=O)NCCN2Cc2ccc(F)cc2)cs1 (configuration not stated),20.6%
10,CCc1ccc(-n2nc(C)c3c(C)cc(=O)n(CC(=O)Nc4ccc(F)cc4C)c32)cc1,6.58%
11,COc1ccc(C2CC(=O)Nc3c2c(=O)nc2c(C)cccn32)cc1OC (configuration not stated),15%
12,CCn1c(SCC(=O)Nc2nccs2)nnc1-c1ccco1,38% (active)
13,CCC(CC)c1nnc(NC(=O)C2=COCCO2)s1,36.4% (active)
14,COc1ccc(N2CCN(C(=O)C3CCCN(C(=O)c4cc5sccc5n4C)C3)CC2)cc1 (configuration not stated),32.5% (active)
15,CCOC(=O)c1[nH]c(C)c(C(=O)OCC(=O)N2c3ccccc3CC2C)c1C (configuration not stated),-0.269%
16,CCOc1ccc(-n2c(SCC(=O)NCc3ccccc3)nc3n[nH]c(C)c3c2=N)cc1,-5.76%
17,Nn1c(SCC(=O)Nc2nccs2)nnc1-c1ccco1,4.24%
18,COc1ccc2c(c1)Cc1sc(NC(=O)c3ccccc3Br)nc1-2,4.8%
19,CCCc1cc(=O)[nH]c(SCC(=O)c2c(N)n(CC(C)C)c(=O)n(C)c2=O)n1,38.3% (active)
20,CC1CCN(CC(=O)c2c[nH]c3ccccc23)CC1,38% (active)
21,CCN(CC)c1cc(NC2CCCCC2)c2c3c(onc13)-c1ccccc1C2=O,3.4%
22,O=C(Nc1ccccc1N1CCN(C(=O)c2ccccc2)CC1)c1ccco1,7.38%
23,O=C(COC(=O)CSc1nnc(-c2ccc(Cl)cc2)o1)Nc1cc(Cl)cc(Cl)c1,-8.1%
